Compounds with a hit are over-represented: about 31% of the library has one in this group of screens.
CYP2C9 inhib = blocks human cytochrome P450 2C9 | inhibition, % at 5 µM | 20% of 96,000 active | P11712 | CYP2C9 Supersomes, luciferin-H conversion, luminescence;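 active = blocking of liver enzyme CYP2C9 beyond about 50% at 5 µM, limit read from the data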
Target sequence (P11712 whole entry, looked up): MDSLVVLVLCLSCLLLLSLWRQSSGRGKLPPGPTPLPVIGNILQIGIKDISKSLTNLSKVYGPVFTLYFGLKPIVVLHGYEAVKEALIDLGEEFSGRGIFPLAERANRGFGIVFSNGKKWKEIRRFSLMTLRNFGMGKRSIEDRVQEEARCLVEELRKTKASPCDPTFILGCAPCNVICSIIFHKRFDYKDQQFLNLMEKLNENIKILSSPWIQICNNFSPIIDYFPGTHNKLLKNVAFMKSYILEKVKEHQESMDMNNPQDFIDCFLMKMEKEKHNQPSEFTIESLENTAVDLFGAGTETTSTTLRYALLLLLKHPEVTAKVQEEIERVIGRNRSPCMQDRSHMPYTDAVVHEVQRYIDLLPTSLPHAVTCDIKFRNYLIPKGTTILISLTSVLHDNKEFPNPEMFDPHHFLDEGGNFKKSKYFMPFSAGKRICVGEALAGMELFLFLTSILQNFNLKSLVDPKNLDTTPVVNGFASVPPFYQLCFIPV
CYP2C9 activ = CYP2C9 (human) activation | recombinant CYP2C9, luciferin-H conversion, luminescence; active compounds read high; factor 1 = untreated enzyme, 0 = blocked | activation factor at 5 µM | 1.4% of 96,000 active;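 active = activation factor of 2 or more for CYP2C9 at a 5 µM dose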
CYP2C19 act = activators of human cytochrome P450 2C19; AID 1025; activation factor at 5 µM; 96,000 tested, under 10 active; P33261; recombinant CYP2C19, luciferin-H EGE luminescence; active compounds read high; 0 = fully inhibited enzyme, 1 = untreated enzyme;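 active = activation factor of at least 2 at 5 µM in the primary screen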
CYP2C19 inhib = blocks human cytochrome P450 2C19; CYP2C19 Supersomes, luciferin-H EGE luminescence, 30 min; inhibition, % at 5 µM; 21% of 96,000 active;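 active = CYP2C19 inhibition above a set limit at 5 µM in the primary screen, cut at about 50% in these data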
PLAP act = activators of human placental alkaline phosphatase. 1.2% of 96,000 active. AID 696. purified PLAP enzyme, luminescent substrate read-out; active compounds read high. activation fold at 20 µM; in the data active = activation fold above about 2
Large screens that a line does not name were inactive.

CC(C)OC(=O)Cn1cnc2ccc(Br)cc2c1=O	CYP2C19 inhib 68
N#CC1=C(N)SC(N)=C(C#N)C1c1ccoc1	none
O=C(Nc1nc2ccccc2n1CCN1CCCC1)C1CCCCC1	PLAP act 2.6
Cc1ccc(Cn2cnc3c(nnn3Cc3ccc(Cl)cc3)c2=O)cc1	none
CCS(=O)(=O)NC(C)C(c1cccs1)N1CCN(c2ccc(F)cc2)CC1 (stereo not given)	none
Cc1ccc(-c2nnc(SCC(=O)N3CCCc4ccccc43)n2N)cc1	CYP2C19 inhib 58.2
COc1ccc2c(c1)c(N=O)c(O)n2C	none
CCn1c(SCC(=O)NCc2ccco2)nc2cccnc21	none
S=c1oc(-c2ccncc2)nn1CCc1ccncc1	CYP2C9 inhib 85, CYP2C19 inhib 99
CC(=O)NC1CC2CCCC(C1)N2C(=O)Nc1ccc(Cl)c(C(F)(F)F)c1 (stereo not given)	CYP2C19 inhib 57.8
Cn1c(=O)[nH]c(=O)c2c1nc(SCCN1CCCCC1)n2CCCc1ccccc1	none
CN(CCNC(=O)C1CC(=O)N(c2ccc(F)c(Cl)c2)C1)Cc1ccccc1 (stereo not given)	none
COc1ccccc1NC(=O)NS(=O)(=O)c1ccc(C)cc1	none
Cc1ccc(C(CC(=O)O)C2CCOC(C)(C)C2)cc1 (stereo not given)	none
Cc1ccc(S(=O)(=O)NC(=O)c2cc(C)n(CCCn3ccnc3)c2C)cc1	CYP2C9 inhib 90, CYP2C19 inhib 54
COc1ccccc1Oc1ccc(S(=O)(=O)NCc2ccccn2)cc1	none
CC1CCc2nn(CC(=O)Nc3c(F)cc(F)cc3Br)cc2C1 (stereo not given)	CYP2C9 inhib 62.2
CN(C/C(O)=C(\C#N)c1ccccc1)C1CCCCC1	none
CNC(=S)NN(c1ccccc1)c1ccccc1	CYP2C19 inhib 78
CN(C)S(=O)(=O)N1CCN(S(=O)(=O)c2ccccc2)CC1	CYP2C9 inhib 58, CYP2C19 inhib 80
O=C(Nc1ccc2c(c1)oc1ccc(S(=O)(=O)N3CCCC3)cc12)C1CC1	CYP2C9 inhib 53
CN(C)S(=O)(=O)c1cccc(C(=O)Nc2cc(Cl)ccc2O)c1	CYP2C9 inhib 67
CC(/C=N\N1CCN(c2ccc(Cl)cc2)CC1)=C\c1ccccc1	none
Cc1ccc2nc(SCC(=O)Nc3cccc([N+](=O)[O-])c3)[nH]c2c1	CYP2C9 inhib 90.0
Cc1nc2ccccn2c1/C(O)=C1\C(=O)C(=O)N(CCN2CCOCC2)C1c1cccs1 (stereo not given)	none
COc1cccc2c(=O)n(CC(=O)Nc3cccc(F)c3)ccc12	none
CCOC(=O)C1C(=O)CC(C)(O)C(C(=O)OCC)C1c1ccccc1OC (stereo not given)	none
CN(C)CCNCc1ccccc1OC1CCCC1	none
CCCn1c(SCCc2ccccc2)nc2c1c(=O)[nH]c(=O)n2C	CYP2C9 inhib 59, CYP2C19 inhib 50
O=C(Nc1ccccc1)C1CC=CCC1C(=O)OCC1CCCO1 (stereo not given)	none
O=c1cc(CSc2nnc(-c3cccs3)n2Cc2ccccc2)nc2sc3ccccc3n12	CYP2C9 inhib 95.4, CYP2C19 inhib 93.0
Cc1ccc(NC(=O)CSc2nnc(Cn3cnc4ccccc43)o2)c(C)c1	none (no result: CYP2C9 inhib, CYP2C9 activ, CYP2C19 act, CYP2C19 inhib)
C=CCNC(=O)c1onc(CSc2ccc(C)c(C)c2)c1C(=O)O	CYP2C9 inhib 88.4, CYP2C19 inhib 94.1
O=S(=O)(NCCSc1ccccc1)c1ccc2c(c1)OCCO2	CYP2C19 inhib 86.7
Cc1csc(SCC(=O)Nc2nc(-c3ccccc3)cs2)n1	none
CC1(C)CC(=O)C2=C(C1)OC(N)=C(C#N)C2C1C=CCCC1 (stereo not given)	CYP2C9 inhib 60
CCN1CCN(C(c2cccs2)C(C)NS(=O)(=O)c2ccc(Br)cc2)CC1 (stereo not given)	CYP2C19 inhib 95
CCOc1ccc(NS(=O)(=O)N(C)C)cc1	none
Cc1ccc(NC(=O)CS(=O)CC(=O)N(CC(=O)NC2CCCC2)c2cc(C)ccc2C)cc1 (stereo not given)	CYP2C9 inhib 71
COc1cc2c(cc1NC(=O)c1ccco1)CCCC2	none
CCOC(=O)CN1C(=O)C(Sc2n[nH]c(-c3cccc(C)c3)n2)CCc2ccccc21 (stereo not given)	CYP2C9 inhib 84.8, CYP2C19 inhib 56.9
CCOC(=O)Cn1nnnc1CN(Cc1cccs1)Cc1cc2cc(C)ccc2[nH]c1=O	CYP2C19 inhib 65.3
COc1ccc(-n2ncc(N(C)n3cccc3)c(Cl)c2=O)cc1	none
CCOC(=O)C1=C(C)OC(N)=C(C#N)C1c1ccsc1 (stereo not given)	CYP2C19 inhib 62.8
Cc1ccccc1OCC(=O)N/N=C/c1ccc(Sc2nc3ccccc3s2)o1	CYP2C9 inhib 83, CYP2C19 inhib 74
COc1cccc(C2C(C(=O)Nc3nc4ccccc4s3)=C(C)NC3=C2C(=O)CC(C)(C)C3)c1OC (stereo not given)	none
N#CC1=C(N)OC2=C(C(=O)CCC2)C1c1ccsc1 (stereo not given)	CYP2C19 inhib 57
COc1ccccc1Nc1nc(-c2cccs2)cs1	CYP2C9 inhib 72.4, CYP2C19 inhib 83.1
CC1CCCN(c2nc3c(c(=O)[nH]c(=O)n3C)n2CCCc2ccccc2)C1 (stereo not given)	CYP2C9 inhib 61.8
O=C(CSc1ccc(Cl)cc1)Nc1cccc(NC(=O)c2ccco2)c1	CYP2C9 inhib 77.0
CCCCNC(=O)c1cc(-c2ccc(OC)cc2)on1	none
COc1ccc(Cl)cc1NC(=O)CN(C)C1CCCCC1	CYP2C9 activ 2.3, CYP2C19 inhib 86.0
O=C(c1cccc(Cl)c1)N1CCCC(c2ccc(Cl)cc2)=N1	CYP2C19 inhib 62
Cc1ccc(N/C=C/C(=O)C(C)(C)C)c(O)c1	none
CC(C)c1nc2sc3c(c2c(=O)o1)CCCC3	CYP2C9 inhib 66, CYP2C19 inhib 51
COC(=O)CNC(=O)COc1ccccc1	none
O=C1CCCC2=C1C(c1ccccc1)CC(=O)N2c1ccccc1 (stereo not given)	CYP2C19 inhib 78
CC(C)(C)C(=O)Nc1ccc(C(=O)N/N=C/c2ccccc2OC(=O)c2ccccc2)cc1	CYP2C19 inhib 64
COc1ccc(-c2nnc(SCC(=O)N3CCc4ccccc4C3)o2)cc1	CYP2C19 inhib 78.1
O=C(NCc1ccc(N2CCCC2=O)cc1)c1cnccn1	none
Cc1cc(=O)oc2cc(OCc3cc4c(cc3Cl)OCO4)ccc12	none
COc1ccc(N2CCN(CC(O)COc3ccc4c(c3)CCC4)CC2)cc1 (stereo not given)	CYP2C19 inhib 58, PLAP act 2
COc1cccc(-c2nc(CS(=O)(=O)CC(=O)NC3CCCc4ccccc43)c(C)o2)c1 (stereo not given)	none
CSc1nc2nc(C(F)(F)F)cc(-c3ccccc3)n2n1	CYP2C9 inhib 61.6
COc1ccc(C2(O)CCN(CCCCOc3ccccc3)CC2)cc1	PLAP act 2.1
O=C(Nc1cccc(-c2cn3cccnc3n2)c1)c1ccco1	none
Cc1ccc(C)c2c1sc(=NC(=O)CN1C(=O)CCC1=O)n2C	none
